MAVGPPDAPVGGPLTF [INO80E, Q8NBZ0]
selected by phage display (CEP55 160-217, Q53EZ4): confidence 2 (active)

EVAFGKEGLWKLLGGF [GNL3, Q9BVP2]
selected by phage display (CALM1 2-149, P0DP23): confidence 2 (active)

PPSADYSTPPHRTVPE [BAHD1, Q8TBE0]
selected by phage display (CEP55 160-217, Q53EZ4): confidence 3 (active)

LWPVLRSDAFSGLTAL [FIGN, Q5HY92]
selected by phage display (CALM1 2-149, P0DP23): confidence 3 (active)

STWGTVKDSLKALSSA [SRARP, Q8NEQ6]
selected by phage display (CALM1 2-149, P0DP23): confidence 2 (active)

DRSWHQMVVRALSSQE [HSH2D, Q96JZ2]
selected by phage display (CALM1 2-149, P0DP23): confidence 2 (active)

PYPKWNSVFDQLTQVV [MAP2K4, P45985]
selected by phage display (CALM1 2-149, P0DP23): confidence 3 (active)

MMLSEQAQKWFPTHVQ [RAB11FIP2, Q7L804]
selected by phage display (CALM1 2-149, P0DP23): confidence 2 (active)

GPPSLNYIPPVLQLSG [TEX14, Q8IWB6]
selected by phage display (CEP55 160-217, Q53EZ4): confidence 2 (active)

GLLLMEEEGHSDLISF [TMEM94, Q12767]
selected by phage display (CLTC 1-364, Q00610): confidence 4 (active)

WKTLKERESILKLLDG [TADA3, O75528]
selected by phage display (CALM1 2-149, P0DP23): confidence 3 (active)

LSIPVTSEPPALPPKP [DOCK4, Q8N1I0]
selected by phage display (CRK 124-198, P46108): confidence 2 (active)

ANTLPVSGNLIDLYGN [MITF, O75030]
selected by phage display (CLTC 1-364, Q00610): confidence 3 (active)

LWLALRETVYDPSLPA [DISP2, A7MBM2]
selected by phage display (CALM1 2-149, P0DP23): confidence 3 (active)

LPLIDFADTPEAHVAV [GTSE1, Q9NYZ3]
selected by phage display (CLTC 1-364, Q00610): confidence 3 (active)

PPVPPKSEAVREEARL [GAREM1, Q9H706]
selected by phage display (CRK 124-198, P46108): confidence 4 (active)

AQDFFQRWKQLSLPQQ [AP2A1, O95782]
selected by phage display (CALM1 2-149, P0DP23): confidence 2 (active)

SFWLFRVSPTTFPFLY [ATP8B3, O60423]
selected by phage display (CALM1 2-149, P0DP23): confidence 2 (active)

TNLPDVPNKSAPSPTS [ZNF462, Q96JM2]
selected by phage display (CRK 124-198, P46108): confidence 2 (active)

AVPSNASWEQAMKMVV [PRPF40B, Q6NWY9]
selected by phage display (CALM1 2-149, P0DP23): confidence 2 (active)

SADLIQFEERPQEPSE [MARF1, Q9Y4F3]
selected by phage display (CLTC 1-364, Q00610): confidence 3 (active)

PPATSYAPSDVPSGVA [MALL, Q13021]
selected by phage display (CEP55 160-217, Q53EZ4): confidence 2 (active)

TNWTLLKSDMNKPHLI [TTLL6, Q8N841]
selected by phage display (CALM1 2-149, P0DP23): confidence 2 (active)

KWPSLATLAATPISSS [AGAP7P, Q5VUJ5]
selected by phage display (CALM1 2-149, P0DP23): confidence 3 (active)

SNWSPLGPPSSPYGAA [MAML3, Q96JK9]
selected by phage display (CEP55 160-217, Q53EZ4): confidence 2 (active)

MQIPQAPWPVVWAVLQ [PDCD1, Q15116]
selected by phage display (AP2B1 700-937, P63010): confidence 4 (active)

AWKTALLANVGTISAI [PERM1, Q5SV97]
selected by phage display (CALM1 2-149, P0DP23): confidence 2 (active)

PPFTDYRQPPLDYRQP [MAGI2, Q86UL8]
selected by phage display (CEP55 160-217, Q53EZ4): confidence 3 (active)

WPLLRKQLEGRLALPS [SPATA31A6, Q5VVP1]
selected by phage display (CALM1 2-149, P0DP23): confidence 2 (active)

DWSNLVDAAKAYEVQR [SIPA1L1, O43166]
selected by phage display (CALM1 2-149, P0DP23): confidence 3 (active)

EHNLITWTDGPPPVQF [MAU2, Q9Y6X3]
selected by phage display (CLTC 1-364, Q00610): confidence 4 (active)

AREPPADVWTPPARAS [TRIM25, Q14258]
selected by phage display (CEP55 160-217, Q53EZ4): confidence 2 (active)

PVSSLAEPDLINFMDF [DENND4C, Q5VZ89]
selected by phage display (CLTC 1-364, Q00610): confidence 2 (active)

PTPVLMNQPPQIAPKR [EIF4G1, Q04637]
selected by phage display (CRK 124-198, P46108): confidence 3 (active)

NSTSRPTLPVKSLAQR [SZRD1, Q7Z422]
selected by phage display (CRK 124-198, P46108): confidence 2 (active)

SISSQVSSAVMKSLLA [IL16, Q14005]
selected by phage display (CALM1 2-149, P0DP23): confidence 2 (active)

AWSDVVGRRSSLLAAI [MFSD9, Q8NBP5]
selected by phage display (CALM1 2-149, P0DP23): confidence 2 (active)

SIPRSWPSAHSVSNIL [PAX1, P15863]
selected by phage display (CALM1 2-149, P0DP23): confidence 2 (active)

DLLSGDLIFLGSDSHP [GJB5, O95377]
selected by phage display (CLTC 1-364, Q00610): confidence 3 (active)

VGSLIDFGPEAPTSSP [KIAA0513, O60268]
selected by phage display (CLTC 1-364, Q00610): confidence 3 (active)

GTHWRVLGLALLSVGV [CD3E, P07766]
selected by phage display (CALM1 2-149, P0DP23): confidence 3 (active)

PQSPPASMYGSTGSLL [PSD, A5PKW4]
selected by phage display (CEP55 160-217, Q53EZ4): confidence 2 (active)

KEPPAKVPEVPKKIVV [TTN, Q8WZ42]
selected by phage display (CRK 124-198, P46108): confidence 3 (active)

SLISWDEPGVDFYSKP [PIK3C2B, O00750]
selected by phage display (CLTC 1-364, Q00610): confidence 4 (active)

PPAAVYYAPAGPTSAQ [AKNA, Q7Z591]
selected by phage display (CEP55 160-217, Q53EZ4): confidence 3 (active)

DAKAPPTAAYAGAAPA [CEBPB, P17676]
selected by phage display (CEP55 160-217, Q53EZ4): confidence 4 (active)

VTAGWTWPALRTLSSL [NFKBIE, O00221]
selected by phage display (CALM1 2-149, P0DP23): confidence 2 (active)

PALPSKLLSSGSAKAD [IL17RD, Q8NFM7]
selected by phage display (CRK 124-198, P46108): confidence 3 (active)

QVPSLPLKDSQELTAS [ZKSCAN5, Q9Y2L8]
selected by phage display (CRK 124-198, P46108): confidence 4 (active)

WNLLQQQTTTTSSKNL [KRT4, P19013]
selected by phage display (CALM1 2-149, P0DP23): confidence 3 (active)

AWKSLTDKVQEARSNA [KMT2A, Q03164]
selected by phage display (CALM1 2-149, P0DP23): confidence 2 (active)

PPPLPPKPRISSYPED [MAP4K5, Q9Y4K4]
selected by phage display (CRK 124-198, P46108): confidence 2 (active)

WQRLQSNPHLKEGSVT [ACY1, Q03154]
selected by phage display (CALM1 2-149, P0DP23): confidence 2 (active)

GGLLHWERLLGGLGGE [NCKAP5L, Q9HCH0]
selected by phage display (CALM1 2-149, P0DP23): confidence 2 (active)

LSETVTKPPLPQKNTA [NSUN7, Q8NE18]
selected by phage display (CRK 124-198, P46108): confidence 3 (active)

APSLPGKGSGASVALM [ZNF469, Q96JG9]
selected by phage display (CRK 124-198, P46108): confidence 3 (active)

PPSQSYGGGPAQVPLP [ANXA7, P20073]
selected by phage display (CEP55 160-217, Q53EZ4): confidence 2 (active)

GQVQVADLLGINGTGE [CCDC141, Q6ZP82]
selected by phage display (CLTC 1-364, Q00610): confidence 2 (active)

WSYLMHFLFDHSNLGS [OR52I1, Q8NGK6]
selected by phage display (CEP55 160-217, Q53EZ4): confidence 2 (active)

NLPPPLPPKKYAITSV [USP53, Q70EK8]
selected by phage display (CRK 124-198, P46108): confidence 2 (active)

EISNRWKLAQVQVQKD [EXOSC10, Q01780]
selected by phage display (CALM1 2-149, P0DP23): confidence 2 (active)

MAAWKSWTALRLAATV [TMX3, Q96JJ7]
selected by phage display (CALM1 2-149, P0DP23): confidence 2 (active)

CLTC 1-364, Q00610, sequence (Q00610 1-364): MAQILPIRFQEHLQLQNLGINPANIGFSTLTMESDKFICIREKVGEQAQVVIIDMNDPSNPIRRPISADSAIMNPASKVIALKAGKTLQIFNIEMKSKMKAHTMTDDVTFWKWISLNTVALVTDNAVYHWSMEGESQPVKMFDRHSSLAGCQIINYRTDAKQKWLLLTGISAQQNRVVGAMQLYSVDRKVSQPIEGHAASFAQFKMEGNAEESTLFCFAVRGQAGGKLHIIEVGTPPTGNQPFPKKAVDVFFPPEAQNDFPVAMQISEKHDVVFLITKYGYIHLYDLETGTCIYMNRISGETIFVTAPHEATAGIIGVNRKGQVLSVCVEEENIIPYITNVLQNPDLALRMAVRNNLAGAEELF
CEP55 160-217, Q53EZ4, sequence (Q53EZ4 160-217): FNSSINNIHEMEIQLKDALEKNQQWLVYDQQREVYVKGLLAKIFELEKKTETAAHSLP
CRK 124-198, P46108, sequence (P46108 124-198): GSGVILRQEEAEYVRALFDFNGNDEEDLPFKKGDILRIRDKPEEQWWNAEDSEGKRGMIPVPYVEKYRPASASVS
AP2B1 700-937, P63010, sequence (P63010 700-937): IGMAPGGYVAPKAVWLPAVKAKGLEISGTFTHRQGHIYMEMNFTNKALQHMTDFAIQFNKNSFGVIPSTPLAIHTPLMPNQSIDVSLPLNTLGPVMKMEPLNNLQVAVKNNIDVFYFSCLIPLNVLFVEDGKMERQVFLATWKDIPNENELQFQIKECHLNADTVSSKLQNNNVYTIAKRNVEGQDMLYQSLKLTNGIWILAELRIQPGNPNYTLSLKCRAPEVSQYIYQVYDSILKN
